# From PubChem BioAssay
# “And” between values parts separate entries of the source, which are not always exact repeats. Identical values can stand only once. The source made the active and inactive calls. Unless noted, the rule behind the calls is not given here.
# Key:
# [1] = polyglutamine-triggered caspase-3 activation inhibitors, cell-based (AID 1583); conditions: polyglutamine-induced caspase-3 activation, cell assay; stronger effect = higher value;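 tested at 10 µM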
# [2] = suppressors of polyQ aggregation in yeast, 75Q-TubU reporter (AID 1593); conditions: Yeast 75Q polyglutamine aggregation reporter
# [3] = inhibitors of mitochondrial cytochrome c release, biochemical, purified mitochondria (AID 1603); conditions: stronger effect = lower value;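 note: mouse liver mitochondria challenged with calcium chloride; signal normalized to the plate average as 100%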
# [4] = liver-stage malaria parasite growth inhibition, primary screen, cell-based, HepG2, luciferase luminescence, HepG2 viability (AID 624349; in the data active = parasite load remaining mostly below about 12%, no sharp cut-off; inactive = mostly above about 10%;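 note: 100% = mean of DMSO negative control wells on the same plate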); conditions: P. berghei liver stage in HepG2, luciferase luminescence, concentration not given here; parasite load remaining: stronger effect = lower value; viability: measured here: HepG2 viability without parasites
# [5] = target: 6-phosphogluconate dehydrogenase, decarboxylating (Homo sapiens) (UniProt P52209); experiment: 6PGD enzyme inhibitors, primary screen, biochemical, human, recombinant enzyme, NADPH absorbance (AID 1159550;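 active = at least 20% inhibition of 6-phosphogluconate dehydrogenase activity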); conditions: recombinant 6PGD, NADPH absorbance 341 nm; at 10 µM; stronger effect = higher value
# 6-phosphogluconate dehydrogenase, decarboxylating (Homo sapiens), sequence (P52209 whole entry, looked up): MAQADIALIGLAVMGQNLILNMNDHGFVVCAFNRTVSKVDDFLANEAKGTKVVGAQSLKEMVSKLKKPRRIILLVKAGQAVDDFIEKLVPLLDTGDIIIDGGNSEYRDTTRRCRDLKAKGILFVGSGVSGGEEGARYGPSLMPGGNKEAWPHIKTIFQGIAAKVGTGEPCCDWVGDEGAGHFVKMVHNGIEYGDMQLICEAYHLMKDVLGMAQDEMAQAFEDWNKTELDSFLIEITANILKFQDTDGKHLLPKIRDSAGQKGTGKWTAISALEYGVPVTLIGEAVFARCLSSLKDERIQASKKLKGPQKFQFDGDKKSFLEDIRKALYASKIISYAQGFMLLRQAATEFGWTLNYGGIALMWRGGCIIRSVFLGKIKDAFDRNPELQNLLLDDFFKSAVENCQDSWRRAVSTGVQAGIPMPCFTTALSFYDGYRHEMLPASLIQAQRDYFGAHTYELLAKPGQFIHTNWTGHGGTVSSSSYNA
# [6] = differential killing of epithelial or mesenchymal cells, primary screen, imaging, PC-3E GFP, TEM4-18 mCherry, co-culture (AID 1345086;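 active = compounds killing one labelled cell type while sparing the other, by normalised counts and ratio limits, not self-fluorescent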;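 for all read-outs here: cells exposed to compound for 72 h before imaging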;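 for red/green cell ratio (normalised): normalised mesenchymal count divided by normalised epithelial count so high means epithelial killing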); conditions: imaging cell counts, at 1 µM; for red/green cell ratio (normalised): actives lie on both sides
# [7] = system: Aerobactin synthetase IucA (Klebsiella pneumoniae hvKP1); experiment: Biochemical IucA enzyme inhibition primary screen of the Spectrum library (AID 1346200); conditions: malachite green pyrophosphate, A620, at 8 µM, stronger effect = lower value;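 note: 100% = wells without compound and 0% = wells lacking enzyme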
# [8] = sensitizers of A549 cells to miR-34 induction, primary screen, imaging, A549 dox-inducible miR-34, nuclei and caspase counts (AID 1347080;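 active = compounds whose cell count with miR-34 switched on is under 0.7 times the count with it off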); conditions: A549 miR-34 inducible, Hoechst nuclei count, 48 h
# [9] = target: NAD(+) hydrolase SARM1 (Homo sapiens) (UniProt Q6SZW1); experiment: SARM1 TIR NADase inhibitors, cell lysate, NAD-Glo luminescence (AID 1508614;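 active = compound whose remaining NAD level is above about 45 nM, limit read from the data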;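 note: higher remaining NAD means stronger inhibition of SARM1 NADase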); conditions: SAM-TIR HEK293T lysate NADase, at 1 µM, stronger effect = higher value
# NAD(+) hydrolase SARM1 (Homo sapiens), sequence (Q6SZW1 whole entry, looked up, the tested form may be a part): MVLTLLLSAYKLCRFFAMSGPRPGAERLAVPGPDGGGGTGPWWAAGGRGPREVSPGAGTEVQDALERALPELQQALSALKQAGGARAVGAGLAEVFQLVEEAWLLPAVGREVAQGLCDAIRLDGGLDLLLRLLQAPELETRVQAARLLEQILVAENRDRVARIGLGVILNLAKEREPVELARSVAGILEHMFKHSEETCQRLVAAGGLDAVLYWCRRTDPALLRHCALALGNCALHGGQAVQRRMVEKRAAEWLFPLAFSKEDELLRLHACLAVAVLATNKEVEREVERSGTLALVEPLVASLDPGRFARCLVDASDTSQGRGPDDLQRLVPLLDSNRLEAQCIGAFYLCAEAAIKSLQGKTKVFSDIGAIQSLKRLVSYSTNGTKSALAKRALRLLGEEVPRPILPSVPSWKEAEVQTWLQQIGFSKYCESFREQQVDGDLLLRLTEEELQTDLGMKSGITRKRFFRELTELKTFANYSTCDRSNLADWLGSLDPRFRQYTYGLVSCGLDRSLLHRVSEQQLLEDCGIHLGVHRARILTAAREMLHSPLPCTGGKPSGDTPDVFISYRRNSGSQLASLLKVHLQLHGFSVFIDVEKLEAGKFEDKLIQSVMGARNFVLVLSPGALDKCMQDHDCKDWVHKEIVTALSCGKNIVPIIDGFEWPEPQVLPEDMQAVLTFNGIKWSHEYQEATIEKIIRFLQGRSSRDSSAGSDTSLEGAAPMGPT
# [10] = target: Mitogen-activated protein kinase 7 (Homo sapiens) (UniProt Q13164); experiment: ERK5 transactivation activators in reporter cells, primary screen, cell-based, HTS (AID 1508626;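 active = luciferase signal above three times the same-plate solvent-only control wells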;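 note: luciferase driven by Gal4-ERK5 fusion binding five Gal4 sites before minimal TATA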); conditions: HeLa Gal4-ERK5 transactivation, 18 h, at 5 µM, stronger effect = higher value
# Mitogen-activated protein kinase 7 (Homo sapiens), sequence (Q13164 whole entry, looked up, the tested form may be a part): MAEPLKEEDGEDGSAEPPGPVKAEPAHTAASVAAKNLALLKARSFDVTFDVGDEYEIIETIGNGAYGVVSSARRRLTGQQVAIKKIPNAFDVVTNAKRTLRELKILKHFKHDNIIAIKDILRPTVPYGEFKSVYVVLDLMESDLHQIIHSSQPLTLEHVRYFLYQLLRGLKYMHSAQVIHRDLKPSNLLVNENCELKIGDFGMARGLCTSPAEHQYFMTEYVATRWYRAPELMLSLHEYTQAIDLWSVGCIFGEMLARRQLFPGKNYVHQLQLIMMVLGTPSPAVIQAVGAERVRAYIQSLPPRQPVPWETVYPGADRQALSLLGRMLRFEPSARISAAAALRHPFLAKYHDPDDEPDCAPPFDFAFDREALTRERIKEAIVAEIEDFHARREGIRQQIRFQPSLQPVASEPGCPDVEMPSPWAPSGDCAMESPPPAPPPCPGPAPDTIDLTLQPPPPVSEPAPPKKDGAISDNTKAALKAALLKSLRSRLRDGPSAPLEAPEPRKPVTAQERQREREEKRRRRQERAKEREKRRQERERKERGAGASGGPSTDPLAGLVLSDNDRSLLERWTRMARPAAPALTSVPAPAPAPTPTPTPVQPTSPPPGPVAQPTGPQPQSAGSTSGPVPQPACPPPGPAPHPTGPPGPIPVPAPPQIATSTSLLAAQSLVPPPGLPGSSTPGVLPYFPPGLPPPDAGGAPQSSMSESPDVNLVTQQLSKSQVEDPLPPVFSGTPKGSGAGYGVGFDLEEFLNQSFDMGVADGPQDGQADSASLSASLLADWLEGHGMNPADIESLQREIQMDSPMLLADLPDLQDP
# [11] = hESC survival regulators, cell-based (AID 493140); conditions: human embryonic stem cell survival screen; stronger effect = higher value;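 note: cells exposed to compounds for four days before counting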
# [12] = survival rescue of mitochondrial mutant cells in low glucose, primary screen, MELAS cybrids, Rieske KO mouse fibroblasts, CellTiter-Glo (AID 1508586;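 active = mean z-score across replicates of 1.96 or higher in either the MELAS or the Rieske mutant cell line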;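 note: z relative to plate mean and SD of compound and empty wells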)
# [13] = measured here: epithelial PC-3E GFP cell survival
# [14] = measured here: mesenchymal TEM4-18 mCherry cell survival
# [15] = measured here: relative caspase fold change +Dox/-Dox
# [16] = measured here: total cells with miR-34 induction, stronger effect = lower value
# [17] = measured here: total cells without miR-34 induction
# [18] = MELAS cybrid survival, CellTiter-Glo 48 h, stronger effect = higher value
# [19] = Rieske KO mouse fibroblast survival, CellTiter-Glo 72 h
# [20] = counts scaled to control wells, 1 = unselective
SMILES,inhibition [1] [%],score [2],cytochrome c release ratio [3],parasite load remaining [4],viability [4],inhibition [5],red/green cell ratio (normalised) [6],"normalised cell number [6, 13]","normalised cell number [6, 14]",activity remaining [7],fold change ([8]; stronger effect = lower value),"fold change [8, 15]","cell count [8, 16]","cell count [8, 17]",remaining NAD [9],luciferase signal [10],survival [11],"z-score [12, 18]","z-score [12, 19]","red/green cell ratio (normalised) [6, 20]"
ClC1C(Cl)C(Cl)C(Cl)C(Cl)C1Cl (configuration not stated),25.7,0.3,1.15,60.1% (inactive),93.4%,7.58% (inactive),1.19 (inactive),1.23,1.47,113% (inactive),0.871 (inactive),1.71,10400,11900,10 nM (inactive),192 AU (inactive),,,,
CN1CCc2cc3c(cc2C1O)OCO3 (configuration not stated),-17.4,1.48,0.81,109% (inactive) and 58% (inactive),90% and 91.8%,0.261% (inactive),1.09 (inactive),0.97,1.06,118% (inactive),0.923 (inactive),1.43,11700,12700,10 nM (inactive),52 AU (inactive),16.8 (inactive),,,
C[C@@H](N)[C@@H](O)c1ccccc1,,,,28.8% (inactive),110%,-16.8% (inactive) and 9.51% (inactive),0.97 (inactive),1.13,1.1,122% (inactive),0.851 (inactive),1.36,8010,9410,,,,-0.426 (inactive),-0.509,
CC[N+]1(C)CCCC(OC(=O)C(O)(c2ccccc2)c2ccccc2)C1 (configuration not stated),-29.9,1.45,1.2,98.8% (inactive) and 137% (inactive),99.5% and 99.4%,-2.23% (inactive),0.98 (inactive),1.12,1.1,116% (inactive),0.964 (inactive),1.14,8700,9020,,84 AU (inactive),2.83 (inactive),-0.637 (inactive),-0.323,
[N-]=[N+]=CC(=O)OCC(N)C(=O)O (configuration not stated),30.9,1.27,1.1,3.63% (inactive),82.2%,12.8% (inactive),1.35 (inactive),0.86,1.16,105% (inactive),0.832 (inactive),1.38,601,722,,,,,,
CN[C@@H]1[C@@H](O)C(OC2[C@@H](N)C[C@@H](N)[C@H](O[C@H]3O[C@H](C(C)O)[C@@H](O)[C@H](O)[C@H]3N)[C@H]2O)OC[C@]1(C)O (some centres not stated),,,,,,15.2% (inactive),,0.91,0.99,111% (inactive),,,,,,,,,,1.08 (inactive)
S=C=NCc1ccccc1,,,,45.7% (inactive),72.2%,-1.63% (inactive),0.83 (inactive),1.15,0.95,83.8% (inactive),,,,,10 nM (inactive),168 AU (active),,,,
C=CCC1(C(C)CCC)C(=O)N=C(S)NC1=O (configuration not stated),1.58,1.49,0.94,21.5% (inactive),101%,2.84% (inactive),1.3 (inactive),0.79,1.03,110% (inactive),0.918 (inactive),2.58,11400,12400,10 nM (inactive),84 AU (inactive),,,,
O=C(O)CCC1NCC2CC1CN1CCCCC21 (configuration not stated),,,,,,1.87% (inactive),,0.9,1.01,120% (inactive),,,,,,,,,,1.12 (inactive)
CN1C2CCC1CC(OC(c1ccccc1)c1ccccc1N)C2 (configuration not stated),,,,,,2.13% (inactive),0.76 (inactive),1.34,1.01,118% (inactive),1 (inactive),2.1,9770,9760,,,,,,
C[C@H]1CCCC(=O)CCC/C=C/c2cc(O)cc(O)c2C(=O)O1,,,,,,15.7% (inactive),,1.02,1.04,103% (inactive),,,,,,,,,,1.02 (inactive)
O=C(O)CCCOc1ccc(Cl)cc1Cl,,,,,,-17.1% (inactive),,1.36,1.05,103% (inactive),,,,,,,,,,0.77 (inactive)
